Data published in PubChem BioAssay (NCI).
Where “and” joins values, the source holds several entries; their conditions need not be identical. Equal values may be shown once. About 83,000 compounds went through this panel and 20% of them were active in at least one assay; those are over-represented in the sample as a whole.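 Growth was measured after 48 h exposure to one concentration of compound in 96-well plates. Values under 10 count as active.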 The source holds several records for some structures; these can differ, active in one and inactive in another. Calls of active or inactive are those of the source.

Test system: HCT-116 colon
Assay: NCI-60 one-dose screen, 48 h (100 = growth as untreated, 0 = no growth, -100 = all killed)
Conditions: 10 µM unless noted

Row | SMILES | growth
1 | CCN1CCN(CCNc2nccc(-c3c(-c4cccc(O)c4)nc4sccn34)n2)S1(=O)=O | 53.5% (inactive) and 47.7% (inactive)
2 | CCCCCCCCCCCCCCCc1cc(O)ccc1N | 94.4% (inactive) and 91.4% (inactive)
3 | CN1CCN(c2ccc3nc(-c4c(N)c5c(F)cccc5[nH]c4=O)[nH]c3c2)CC1 | 19.1% (inactive) and 3.86% (active)
4 | OCCN1CCN(CCCN2c3ccccc3Sc3ccc(Cl)cc32)CC1 | 35.1% (inactive) and 66.7% (inactive)
5 | NC(=S)NS(=O)(=O)c1ccc(N)cc1 | 101% (inactive)
6 | COc1cc(C(=O)N/N=C/c2ccc(N(C)C)cc2)cc(OC)c1OC | 10.1% (inactive)
7 | OC(CSc1ccccc1)CN1CCN(c2cccc(Cl)c2)CC1 (stereo not given) | 93.3% (inactive) and 97.5% (inactive)
8 | COc1cc(Nc2nc3ccccc3nc2NS(=O)(=O)c2ccc(NC(=O)c3ccc(C)c(OC)c3)cc2)cc(OC)c1 | 69.9% (inactive) and 18.2% (inactive)
9 | O=C(Nc1cccc(-n2ccc3c(NC(=O)c4ccccc4)nccc32)c1)c1ccc(Cl)c(C(F)(F)F)c1 | -99.1% (active) and 32.4% (inactive)
10 | CC(C(=O)O)n1cc(C#N)c(=O)[nH]c1=O (stereo not given) | 105% (inactive)
11 | CC1=NN(c2ccccc2)C(=O)C1C(=O)c1ccccc1 (stereo not given) | 98.3% (inactive)
12 | CCOC(=O)c1c(C)oc(C)c(C(=O)OCC)c1=O | 97% (inactive) and 97.3% (inactive)
13 | NC(=O)NO | 109% (inactive) and 67.6% (inactive)
14 | C1CCCCNCCC1 | 107% (inactive)
15 | OC1CCC(Oc2cccc3cnc(Nc4ccc5nc[nH]c5c4)nc23)CC1 (stereo not given) | -6.99% (active) and 2.03% (active)
16 | CC(C)CNC(=O)c1ccccc1C(=O)NC1(C(=O)NCC(C)C)CCCC1 | 106% (inactive) and 104% (inactive)
17 | C=C1C(=O)O[C@H]2[C@H]1CC/C(COC(=O)NC1CCC(O)CC1)=C\CC[C@@]1(C)O[C@@H]21 (stereo not given in full) | 41.5% (inactive) and 33% (inactive)
18 | O=C(O)C1C2C=CC(C2)C1C(=O)O (stereo not given) | 104% (inactive) and 17.3% (inactive) and 112% (inactive)
19 | CCN(CC)CCCC(C)N(Cc1ccccc1)CC(O)c1ccc(Cl)cc1 (stereo not given) | 102% (inactive) and 100% (inactive)

Row | SMILES | growth
20 | CC(=O)NC(Cc1ccccc1)C(=O)Oc1ccc2ccccc2c1 (stereo not given) | 113% (inactive) and 114% (inactive)
21 | O=C(Oc1cccc(OC(=O)c2ccccc2)c1)c1ccccc1 | 89.2% (inactive) and 93.9% (inactive)
22 | CC(C)(C)c1ccc(O)c(CNC2CCCCC2)c1 | 86.7% (inactive) and 88.3% (inactive)
23 | Cc1cccc(/C=C\C(=O)c2ccccc2)c1 | 56.9% (inactive)
24 | Cc1nnc(NC/C=C/c2ccccc2)s1 | 105% (inactive) and 100% (inactive)
25 | Clc1ccc(NC(Nc2ccc(Cl)cc2)C(Cl)(Cl)Cl)cc1 | 61.9% (inactive) and 85.4% (inactive)
26 | COc1ccccc1NC(=O)OCC#CCOC(=O)Nc1ccccc1OC | 99.9% (inactive) and 87.4% (inactive)
27 | O=C1NC(=O)C2(CCc3ccccc32)N1 (stereo not given) | 113% (inactive) and 96.3% (inactive)
28 | CC(C)Cc1ccc(C(C)C(=O)NCc2ccc(Cn3c(=O)sn(CCCCl)c3=O)cc2)cc1 (stereo not given) | 92.4% (inactive) and -65.6% (active)
29 | Cn1cnc([N+](=O)[O-])c1Sc1ncnc2nc[nH]c12 | 50% (inactive) and 60.1% (inactive)
30 | CCCCCCCCCCCCOc1ccccc1C=O | 103% (inactive)
31 | Nc1cc2c(cc1N)-c1ccccc1C2 | 98.8% (inactive) and 100% (inactive)
32 | C[N+](C)(C)CN1C(=O)c2ccccc2C1=O | 104% (inactive)
33 | Nc1ncnc2c1ncn2C1CC(O)C(CO)O1 (stereo not given) | 103% (inactive) and 100% (inactive)
34 | Cc1ccc(S(=O)(=O)Nc2nc3ccccc3nc2Nc2ccc3nsnc3c2)cc1 | 38.4% (inactive) and 42.2% (inactive)
35 | CN(Cc1ccccc1)Cc1ccccc1 | 103% (inactive)
36 | COc1cc(C(=O)c2ccc3c(c2)OCO3)cc(OC)c1OC | 27.2% (inactive) and 24.5% (inactive)
37 | CCN(CC)CCOc1ccc(/C=N/Nc2nc3c([nH]2)c(=O)n(C)c(=O)n3C)cc1 | 98.3% (inactive) and 103% (inactive)
38 | O=[N+]([O-])c1ccc(Oc2ccccc2)cc1 | 98.2% (inactive) and 106% (inactive)

Test system: HCC-2998 colon
Assay: as above
Conditions: 10 µM unless noted

Row | SMILES | growth
39 | CCN1CCN(CCNc2nccc(-c3c(-c4cccc(O)c4)nc4sccn34)n2)S1(=O)=O | 111% (inactive) and 97.1% (inactive)
40 | CN1CCN(c2ccc3nc(-c4c(N)c5c(F)cccc5[nH]c4=O)[nH]c3c2)CC1 | 38.2% (inactive) and 44.8% (inactive)
41 | OCCN1CCN(CCCN2c3ccccc3Sc3ccc(Cl)cc32)CC1 | 15.2% (inactive) and 70.6% (inactive)
42 | NC(=S)NS(=O)(=O)c1ccc(N)cc1 | 106% (inactive)
43 | COc1cc(C(=O)N/N=C/c2ccc(N(C)C)cc2)cc(OC)c1OC | 12% (inactive)
44 | OC(CSc1ccccc1)CN1CCN(c2cccc(Cl)c2)CC1 (stereo not given) | 106% (inactive) and 95% (inactive)
45 | O=C(Nc1cccc(-n2ccc3c(NC(=O)c4ccccc4)nccc32)c1)c1ccc(Cl)c(C(F)(F)F)c1 | -27.9% (active) and 64.4% (inactive)
46 | CC(C(=O)O)n1cc(C#N)c(=O)[nH]c1=O (stereo not given) | 101% (inactive) and 104% (inactive)
47 | CC1=NN(c2ccccc2)C(=O)C1C(=O)c1ccccc1 (stereo not given) | 90.5% (inactive)
48 | CCOC(=O)c1c(C)oc(C)c(C(=O)OCC)c1=O | 102% (inactive)
49 | NC(=O)NO | 111% (inactive) and 73.1% (inactive)
50 | C1CCCCNCCC1 | 112% (inactive)
51 | OC1CCC(Oc2cccc3cnc(Nc4ccc5nc[nH]c5c4)nc23)CC1 (stereo not given) | 8.35% (active) and 61.4% (inactive)
52 | CC(C)CNC(=O)c1ccccc1C(=O)NC1(C(=O)NCC(C)C)CCCC1 | 101% (inactive) and 103% (inactive)
53 | O=C(O)C1C2C=CC(C2)C1C(=O)O (stereo not given) | 117% (inactive) and 46.1% (inactive) and 107% (inactive)
54 | CCN(CC)CCCC(C)N(Cc1ccccc1)CC(O)c1ccc(Cl)cc1 (stereo not given) | 101% (inactive)

Row | SMILES | growth
55 | CC(=O)NC(Cc1ccccc1)C(=O)Oc1ccc2ccccc2c1 (stereo not given) | 105% (inactive) and 97% (inactive)
56 | O=C(Oc1cccc(OC(=O)c2ccccc2)c1)c1ccccc1 | 96.3% (inactive) and 102% (inactive)
57 | CC(C)(C)c1ccc(O)c(CNC2CCCCC2)c1 | 52.7% (inactive) and 104% (inactive)
58 | Cc1nnc(NC/C=C/c2ccccc2)s1 | 127% (inactive) and 102% (inactive)
59 | Clc1ccc(NC(Nc2ccc(Cl)cc2)C(Cl)(Cl)Cl)cc1 | 80.6% (inactive) and 92.4% (inactive)
60 | COc1ccccc1NC(=O)OCC#CCOC(=O)Nc1ccccc1OC | 103% (inactive) and 104% (inactive)
61 | O=C1NC(=O)C2(CCc3ccccc32)N1 (stereo not given) | 103% (inactive)
62 | CC(C)Cc1ccc(C(C)C(=O)NCc2ccc(Cn3c(=O)sn(CCCCl)c3=O)cc2)cc1 (stereo not given) | 95.7% (inactive) and -44.7% (active)
63 | Cn1cnc([N+](=O)[O-])c1Sc1ncnc2nc[nH]c12 | 64.4% (inactive) and 55% (inactive)
64 | CCCCCCCCCCCCOc1ccccc1C=O | 90.2% (inactive)
65 | Nc1cc2c(cc1N)-c1ccccc1C2 | 102% (inactive) and 90.1% (inactive)
66 | C[N+](C)(C)CN1C(=O)c2ccccc2C1=O | 108% (inactive)
67 | Nc1ncnc2c1ncn2C1CC(O)C(CO)O1 (stereo not given) | -17.3% (active) and 119% (inactive)
68 | Cc1ccc(S(=O)(=O)Nc2nc3ccccc3nc2Nc2ccc3nsnc3c2)cc1 | 42.1% (inactive)
69 | CCN(CC)CCOc1ccc(/C=N/Nc2nc3c([nH]2)c(=O)n(C)c(=O)n3C)cc1 | 102% (inactive) and 111% (inactive)
70 | O=[N+]([O-])c1ccc(Oc2ccccc2)cc1 | 102% (inactive) and 105% (inactive)
